Here are results for 91 compounds from PubChem BioAssay AID1159606 (Sanford-Burnham Center for Chemical Genomics, 2016).

The structures appear in SMILES notation. Hit rate of the full screen: of about 360,000 compounds, about 7,300 (2%) were called active. What follows is part of a selection rich in actives, with near analogues and random picks from the rest. Unmarked numbers belong to inactive results. Cut-off read from the data, not from the text of the source: active = inhibition above about 50%; inactive = the rest.

A short description of the assay: inhibitors of TWEAK-Fn14 signaling, primary screen, luciferase reporter cells, uHTS (AID 1159606). The conditions noted are these: TWEAK-stimulated Fn14 reporter cells, luciferase luminescence, 8 h; at 10 µM; active compounds read high. (A reporter such as luciferase makes a cellular process visible.)
In the case of `O=S1(=O)CCC(NC(=S)SCc2ccccc2Br)C1` (stereo unspecified), the inhibition (in general, the relative decrease from the control value, in per cent) is 54.2% (active).
`CCOC(=O)C(C)n1nc(-c2ccccc2)c2ccccc2c1=O` (stereo unspecified): the inhibition is 7.15%.
Consider `CC(=O)c1ccc(N2CCN(C(=O)CCc3ccccc3)CC2)cc1`, for which the inhibition was -0.25%.
Take `Cc1cc(C)cc(NC(=S)NCCc2c[nH]c3ccccc23)c1`: the inhibition is 7.03%.
Under `CC(OC(=O)/C=C/c1ccccc1)C(=O)NC1CCCCC1C` (stereo unspecified) stands -1.03%; under `COc1nc(N(C)C)nc(N2CC(=O)N(CCNS(=O)(=O)c3ccc(C)cc3)C2=N)n1`, -3.28%.
Under `O=C(CN1C(=O)c2ccccc2S1(=O)=O)N1CCc2ccccc21` stands 103% (active); under `COc1cc(OC)c2c(-c3cccc(-c4cccc(N)c4)c3)cc(=O)oc2c1`, 54.3% (active); under `NC(=O)c1ncn([C@@H]2O[C@H](CN=C3NS(=O)(=O)c4ccccc43)[C@@H](O)[C@H]2O)n1`, -2.64%.
`CCC(=O)N(Cc1cc2ccccc2[nH]c1=O)c1ccc(OC)cc1`: the inhibition is -8.72%.
The value for `Cc1cc(C)c(C#N)c(SCC(=O)N(CC(C)C)C2CCS(=O)(=O)C2)n1` (stereo unspecified) was 4.51%; that for `CCCCNC(=O)Cn1nc(C)c(S(=O)(=O)N2CCOCC2)c1C` was 10.8%; that for `Cc1ccc(Nc2nc(CSc3nnc(-c4ccncc4)n3-c3ccccc3C)cs2)cc1` was 74.3% (active).
In the case of `CNS(=O)(=O)c1cccc(C(=O)NCC2CCCCC2)c1`, the inhibition is -15.5%.
For `Cc1cc2nc(-c3ccc(F)cc3)c(Cc3ccsc3)n2c(C)c1Br`, the inhibition was 0.39%.
As to `O=C(NCc1ccccc1)C1c2ccccc2OCC(=O)N1C1CC1` (stereo unspecified), the inhibition is 4.34%.
Under `CC(C)Oc1ccc(CCc2n[nH]c(=S)n2Cc2ccccc2)cc1` stands -6.3%.
On to `COCCCNC(=O)Cc1ccc(-n2c(C)nc3cccnc32)cc1`, for which the inhibition was 84.3% (active).
Turning to `COc1cccc(CN(C)CC2CCCN(CCc3ccc(Cl)cc3)C2)c1OC` (stereo unspecified), the inhibition was -2.09%.
The value for `Cc1ccc(-n2c(-c3ccc(Cl)cc3)n[nH]c2=S)cc1` was 104% (active).
`CO/N=C(\N)c1ccc([N+](=O)[O-])cc1`: the inhibition is 0.74%.
Regarding `O=C(NCc1ccccc1)C1c2ccccc2OCC(=O)N1CCCN1CCOCC1` (stereo unspecified), the inhibition was -1.12%.
Consider `COc1cc2[nH]c(=S)n(CCN3CCCCC3C)c(=O)c2cc1OC` (stereo unspecified), for which the inhibition is 77.3% (active).
Under `Cn1c(N)c(C(=O)COC(=O)/C=C/c2ccc(OC(F)F)cc2)c(=O)n(C)c1=O` stands -0.1%; under `O=C(Nc1ccc2c(c1)OCO2)C1CC1(Cl)Cl` (stereo unspecified), -7.08%; under `O=C(COC(=O)c1cc(=O)[nH]c2ccccc12)Nc1nc(-c2cccc(Br)c2)cs1`, 75.8% (active).
Under `O=c1c2c(ncn1Cc1ccccc1)nc1n2CCC1` stands -3.28%; under `CCCCCCN1C[C@H](O)[C@@H](n2cc(C3CC3)nn2)C[C@@H]1c1ccc(Cl)cc1`, -1.73%.
For `O=C1NC[C@H](CCCCN2CCN(CCc3ccccc3)C(=O)C2=O)N(CC2CCCCC2)C1=O`, the inhibition is -2.45%.
With `COc1cc(C(=O)N2CCN(C)CC2)cc(OC)c1OC`, the inhibition was 6.59%.
As to `O=C(c1ccccc1)N1CCN(C(=O)c2cc3nc(-c4ccccc4)cc(C(F)(F)F)n3n2)CC1`, the inhibition is 12%.
Consider `OC(c1ccccc1)c1nc(-c2cnc3ccccc3c2)cs1` (stereo unspecified), for which the inhibition is 12.8%.
The value for `N#Cc1ccc(-c2ccc(F)cc2)nc1Sc1ccccc1` was -0.84%.
`O=[N+]([O-])c1ccc(CN2CC(N3CCC(c4ccccc4)CC3)CS2(=O)=O)cc1` (stereo unspecified): the inhibition was -12.9%.
The value for `O=C(C1CCN(S(=O)(=O)c2ccc(Br)s2)CC1)N1CCN(c2ccccc2)CC1` was 35.1%.
The value for `O=C(NNS(=O)(=O)c1ccccc1)c1cnn(-c2ccc(Cl)cc2)c1C(F)(F)F` was 4.65%.
Under `C[C@H]1[C@H]2c3nc4ccccc4n3C[C@H]1ON2C1CCCCC1` stands -8.66%.
With `CC1(C)OC(=O)C2=C(C[C@@H](C3CCCCC3)O[C@@H]2c2ccc(Cl)cc2)O1`, the inhibition is -5.53%.
The value for `Cc1ccc(OCC(=O)N2CCN(S(=O)(=O)c3ccc(Cl)s3)CC2)cc1C` was 10.7%; that for `COc1cc(OC)cc(C2=Cc3ccccc3C(CC(=O)c3ccco3)N2c2ccc(-c3cnc(OC)nc3)cc2)c1` (stereo unspecified) was 16.7%; that for `CCCC(=O)Nc1ccc(C(=O)NCCCn2ccnc2)cc1` was -38.4%.
With `CC1CN(C(=S)SCC(=O)c2ccccc2)CC(C)O1` (stereo unspecified), the inhibition was 3.23%.
The value for `COc1ccccc1C(=O)N(C1=NC(C)CS1)c1ccc(Cl)cc1` (stereo unspecified) was 10.7%; that for `Cc1ccccc1OCC(=O)Nc1ccc(N2CCN(C(=O)C(C)C)CC2)c(Cl)c1` was 70.6% (active); that for `CCOC(=O)/C(=N\Nc1ccccc1[N+](=O)[O-])c1csc(Nc2ccccc2)n1` was 8.54%.
The value for `Cc1ccc2c(c1)N(CCCC(=O)NCc1cccnc1)C(=O)CO2` was 7%.
For `O=C(C[C@H]1C[C@H](C(=O)N2CCOCC2)[C@@]2(CCC3CCCC3)c3[nH]c4ccc(Cl)cc4c3CCN2C1=O)NCc1ccco1`, the inhibition is 32.8%.
Under `O=c1[nH][nH]c2c1[C@H](c1ccc(Cl)cc1)O[C@H](CCc1ccccc1)C2` stands 9.82%; under `Cc1cc(-c2n[nH]c(=S)n2-c2ccc(C)c(C)c2)no1`, 4.62%.
The value for `O=C(NCc1ccc(F)cc1)C1CCN(C(=O)Nc2ccc(F)cc2)CC1` was 31.5%; that for `N/C(=N\OC(=O)Nc1ccccc1)c1ccno1` was -22.1%.
Under `CC(C)Oc1ccc(S(=O)(=O)N2CCOCC2)cc1NC(=O)C1CSC2(C)CCC(=O)N12` (stereo unspecified) stands -10.2%.
`COC(=O)c1ccc(Nc2ncnc3sccc23)cc1`: the inhibition is -10.3%.
Under `Cc1cc(-c2n[nH]c(=S)n2/N=C/C(Br)=C/c2ccccc2)n[nH]1` stands 95% (active).
The value for `COCOCCn1cc(CN2CCS(=O)(=O)N(Cc3ccc(-c4ccc(OC)cc4)cc3)C(CC(C)C)C2=O)nn1` (stereo unspecified) was -6.75%; that for `Cc1ccc(S(=O)(=O)N2CCC(=O)N([C@H](COCc3ccccc3)C(C)C)CC2)cc1` was -20.6%.
For `CC(C)(C)C1C/C(=C/c2ccco2)C(=O)/C(=C/c2ccco2)C1` (stereo unspecified), the inhibition was 9.75%.
The value for `O=S(=O)(Nc1ccccc1N1CCOCC1)c1ccc(Cl)s1` was 4.55%.
Under `CC1CN/C(=C\C(=O)c2ccc(Br)cc2)C(=O)N1` (stereo unspecified) stands 62.2% (active).
Under `C[N+](C)(C)CCNC(=O)c1c[nH]c2ccccc12` stands -3.99%.
Take `COc1ccc(Br)c2c1C(=O)CC2`: the inhibition is 22.5%.
For `Cc1cnc(NC(=O)Cn2cnc3c2c(=O)n(C)c(=O)n3C)s1`, the inhibition was 6.18%.
As for `COc1ccc(C(C)NC(=S)NC2CCCCC2)cc1OC` (stereo unspecified), the inhibition is 10.8%.
On to `COC(=O)c1ccc(NS(=O)(=O)c2cc3c4c(c2)C(C)C(=O)N4CCC3)cc1` (stereo unspecified), for which the inhibition is 9.82%.
As to `Cc1nc(Nc2ccccc2F)c2nnn(Cc3ccccc3Cl)c2n1`, the inhibition is 20%.
Under `CNC(=O)c1c(NC(NC(=O)c2ccco2)C(=O)c2ccc(Cl)cc2)sc2c1CCCC2` (stereo unspecified) stands -9.64%; under `O=C(O)Cc1csc(NC(=O)CSc2nnnn2-c2ccc(O)cc2)n1`, 58.4% (active).
Under `Cc1nn(Cc2ccc(Cl)c(Cl)c2)c(C)c1NC(=O)c1cc(C2CC2)on1` stands -9.69%.
Under `Cc1cccc(NC(=O)c2ccc(S(=O)(=O)N(C)c3ccccc3)cc2)n1` stands 31.6%; under `N#Cc1ccccc1CN1C(=O)S/C(=C/c2cccn2-c2cccc(C(=O)O)c2)C1=O`, 0.32%; under `COc1ccc(-c2c(C)cc3oc(=O)cc(-c4ccccc4)c3c2C)cc1F`, -37%.
As to `Cc1[nH]c(=O)c(C(=O)/C=C/c2ccccc2)c2c1CCCC2`, the inhibition is 83.9% (active).
Under `O=C(NCc1ccccc1)C(=O)NCC1OCCN1S(=O)(=O)c1ccc(Br)cc1` (stereo unspecified) stands -2.34%.
Under `CCCc1ccc(-c2c(C)sc(NC(=O)c3ccnn3C)c2C#N)cc1` stands 13.3%; under `CCN1CCC(O)(/C=C/c2ccc(C)cc2)C(C(=O)/C=C/c2ccc(C)cc2)C1` (stereo unspecified), 88.3% (active).
Regarding `Clc1ccc(-c2cccc3nccn23)cc1`, the inhibition was -3.21%.
Turning to `Cc1cc(-c2nnc(SCC(=O)Nc3ccc(F)cc3)n2N)n[nH]1`, the inhibition is 1.35%.
`O=C(COc1ccc(S(=O)(=O)NCCc2ccccc2)cc1)N1CCCC1`: the inhibition was 11.6%.
The value for `Cc1nc(SC(C)C)[nH]c(=O)c1Cc1ccccc1` was 3.45%; that for `Cc1cc(=O)oc(C)c1C(=O)Nc1cnc2ccccc2c1` was 1.75%; that for `COc1ccc(-c2nn(C)c(=O)c3ccccc23)cc1NC(=O)COc1ccccc1` was 71.2% (active).
`CC(C)COC(=O)n1c(=O)oc2ccc(S(=O)(=O)N3CCCCC3)cc21`: the inhibition was 19.6%.
Under `CCCOc1ccc(F)cc1-c1cc(C(=O)Nc2ccc(F)cc2)[nH]n1` stands 37.3%.
The value for `CC1(C)CC(=O)c2cnc3nc4ccccc4n3c2C1` was 6.24%.
Under `Cn1cnc2c1c(=O)n(Cc1c(Cl)cccc1Cl)c(=O)n2C` stands -7.11%; under `O=C(NCc1cccc(C(F)(F)F)c1)c1cccc(S(=O)(=O)N2CCN(Cc3ccccc3)CC2)c1`, 15.4%; under `Cc1ccc(NC(=O)c2cccc(S(=O)(=O)N3CCCc4ccccc43)c2)nc1`, 58.7% (active).
As to `Cc1cnc(NC(=O)c2ccccn2)s1`, the inhibition is 55.5% (active).
The value for `O=S1(=O)CC(N2CCN(Cc3ccccc3F)CC2)CN1Cc1cn(Cc2cccc(C(F)(F)F)c2)nn1` (stereo unspecified) was 10.4%.
With `C/C(=N/NC(=O)c1ccncc1)c1ccc2c(c1)OCO2`, the inhibition was 11.5%.
For the compound `CCOC(=O)CN(C)S(=O)(=O)c1ccc(-c2cc(C(=O)OC)sc2C(F)(F)F)cc1`, the inhibition is 0.95%.
